Values without a mark were called inactive. Records with an inconclusive call do not appear. Where a call stands in place of a potency, no number is given. Activity calls are given as the source filed them. Unless noted, the call rests on the fitted dose curve; in most records, active means well fitted curve in the direction sought with a large enough effect in the repeat runs; inconclusive means weak or mixed curves; inactive means no such curve, though single readings can be large; an effect the other way counts as inactive or inconclusive.
Experiments:
[1] = qHTS assay to identify small molecule antagonists of the estrogen receptor beta (ER-beta) signaling pathway - cell viability counter screen (AID 1259382);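 further: HEK293T cells carrying ER-beta-UAS-bla reporter stimulated with estradiol; series mostly up to about 92 µM; nearly all actives have a fitted effect of over 55% in size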
Outline: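 Cells: ER-beta-UAS-bla HEK293T, 2,000/well, 2% CS-FBS, 6 hr settle. Cpd + E2 (1nM final), 16 hr, 37C/5% CO2. Bla FRET substrate 2 hr RT, then CellTiter-Glo 30 min RT, luminescence.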

[2] = target: Estrogen receptor (Homo sapiens) (UniProt P03372); assay: qHTS assay to identify small molecule agonists of the estrogen receptor alpha (ER-alpha) signaling pathway in the presence of an antagonist (AID 1259383; calls by dose curve; further: top concentration of the series differs between compounds; nearly all actives have a fitted effect of over 15% in size)
Sequence of Estrogen receptor (Homo sapiens) (P03372 whole entry, looked up): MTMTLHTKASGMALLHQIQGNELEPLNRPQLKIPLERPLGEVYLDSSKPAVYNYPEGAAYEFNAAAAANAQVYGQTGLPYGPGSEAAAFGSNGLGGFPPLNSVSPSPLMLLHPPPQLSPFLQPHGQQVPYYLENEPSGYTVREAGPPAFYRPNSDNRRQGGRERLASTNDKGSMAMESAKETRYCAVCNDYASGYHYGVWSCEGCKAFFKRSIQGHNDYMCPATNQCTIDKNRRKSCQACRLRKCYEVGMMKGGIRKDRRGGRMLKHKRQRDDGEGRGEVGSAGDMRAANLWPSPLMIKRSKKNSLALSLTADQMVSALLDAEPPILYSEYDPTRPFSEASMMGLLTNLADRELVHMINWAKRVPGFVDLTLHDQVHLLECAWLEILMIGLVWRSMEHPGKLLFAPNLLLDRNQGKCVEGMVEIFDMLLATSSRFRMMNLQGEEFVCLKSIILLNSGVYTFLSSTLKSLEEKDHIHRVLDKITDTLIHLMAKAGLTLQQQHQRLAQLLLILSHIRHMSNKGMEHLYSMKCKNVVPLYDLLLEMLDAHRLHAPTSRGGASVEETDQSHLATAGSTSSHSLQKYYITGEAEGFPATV
Outline: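 VM7Luc4E2, endog. ER-alpha + 4×ERE-luc; charcoal-stripped FBS, phenol red-free, 5 d; 24hr plating; +10.0nM ICI-182,780 (final); cpds 15 conc, 22hr, 37C/5% CO2; ONE-Glo luminescence.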

[3] = qHTS assay to identify small molecule agonists or antagonists of the thyroid stimulating hormone receptor (TSHR) signaling pathway - wild type cell line counter screen (AID 1259384; calls by dose curve)
Outline: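 Counter screen in untransfected Hek293: compounds (15-point titration, triplicate) plus phosphodiesterase inhibitor Ro20-1724 added after 18 h plating; 30 min RT. Intracellular cAMP via competitive d2/cryptate immunoassay, 1 h incubation.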

[4] = target: Thyrotropin receptor (Homo sapiens) (UniProt P16473); assay: qHTS assay to identify small molecule antagonists of the thyroid stimulating hormone receptor (TSHR) signaling pathway (AID 1259385; calls by dose curve; further: nearly all actives have a fitted effect of over 20% in size)
Sequence of Thyrotropin receptor (Homo sapiens) (P16473 whole entry, looked up): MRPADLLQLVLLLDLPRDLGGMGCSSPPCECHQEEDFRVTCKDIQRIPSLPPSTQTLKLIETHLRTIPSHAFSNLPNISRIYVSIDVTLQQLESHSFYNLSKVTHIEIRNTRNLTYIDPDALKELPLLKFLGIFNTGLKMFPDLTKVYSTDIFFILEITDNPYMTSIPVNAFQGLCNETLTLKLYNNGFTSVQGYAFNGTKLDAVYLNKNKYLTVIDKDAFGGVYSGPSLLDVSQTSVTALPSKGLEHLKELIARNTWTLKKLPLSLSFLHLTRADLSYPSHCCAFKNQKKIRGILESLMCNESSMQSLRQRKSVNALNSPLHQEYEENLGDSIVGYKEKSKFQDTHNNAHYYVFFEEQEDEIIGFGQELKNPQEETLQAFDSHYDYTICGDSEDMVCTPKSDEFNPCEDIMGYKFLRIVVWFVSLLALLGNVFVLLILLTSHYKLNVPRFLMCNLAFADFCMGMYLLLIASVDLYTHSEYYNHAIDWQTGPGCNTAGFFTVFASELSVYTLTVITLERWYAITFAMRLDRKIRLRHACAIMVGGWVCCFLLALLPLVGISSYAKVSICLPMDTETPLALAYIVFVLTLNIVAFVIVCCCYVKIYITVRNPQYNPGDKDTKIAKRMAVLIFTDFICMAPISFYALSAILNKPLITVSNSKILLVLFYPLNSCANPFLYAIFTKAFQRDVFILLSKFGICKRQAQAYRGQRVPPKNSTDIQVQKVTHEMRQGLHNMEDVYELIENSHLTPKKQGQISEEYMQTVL
Outline: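 Antagonist mode: compound-treated TSHR-expressing HEK293 cells were stimulated with 1.5 ng/mL TSH (final) in presence of Ro20-1724 for 30 min at RT. HTRF cAMP detection after 1 h; each compound tested at 15 concentrations, triplicate.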

[5] = qHTS assay to identify small molecule agonists of the estrogen receptor alpha (ER-alpha) signaling pathway in the presence of an antagonist - cell viability counter screen (AID 1259386);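 further: series mostly up to about 92 µM; cells exposed to compounds for 22 h at 37 °C before the viability read; nearly all actives have a fitted effect of over 30% in size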
Outline: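 VM7Luc4E2, stripped-serum pre-culture 5 d; 24hr plating; +ICI-182,780 10.0nM final; cpds 15 conc, 22hr, 37C/5% CO2; CellTiter-Fluor added at 21hr, fluorescence 1hr later.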

[6] = target: Progesterone receptor (Homo sapiens) (UniProt P06401); assay: qHTS assay to identify small molecule agonists of the progesterone receptor (PR) signaling pathway (AID 1346784; calls by dose curve; further: nearly all actives have a fitted effect of over 30% in size)
Sequence of Progesterone receptor (Homo sapiens) (P06401 whole entry, looked up): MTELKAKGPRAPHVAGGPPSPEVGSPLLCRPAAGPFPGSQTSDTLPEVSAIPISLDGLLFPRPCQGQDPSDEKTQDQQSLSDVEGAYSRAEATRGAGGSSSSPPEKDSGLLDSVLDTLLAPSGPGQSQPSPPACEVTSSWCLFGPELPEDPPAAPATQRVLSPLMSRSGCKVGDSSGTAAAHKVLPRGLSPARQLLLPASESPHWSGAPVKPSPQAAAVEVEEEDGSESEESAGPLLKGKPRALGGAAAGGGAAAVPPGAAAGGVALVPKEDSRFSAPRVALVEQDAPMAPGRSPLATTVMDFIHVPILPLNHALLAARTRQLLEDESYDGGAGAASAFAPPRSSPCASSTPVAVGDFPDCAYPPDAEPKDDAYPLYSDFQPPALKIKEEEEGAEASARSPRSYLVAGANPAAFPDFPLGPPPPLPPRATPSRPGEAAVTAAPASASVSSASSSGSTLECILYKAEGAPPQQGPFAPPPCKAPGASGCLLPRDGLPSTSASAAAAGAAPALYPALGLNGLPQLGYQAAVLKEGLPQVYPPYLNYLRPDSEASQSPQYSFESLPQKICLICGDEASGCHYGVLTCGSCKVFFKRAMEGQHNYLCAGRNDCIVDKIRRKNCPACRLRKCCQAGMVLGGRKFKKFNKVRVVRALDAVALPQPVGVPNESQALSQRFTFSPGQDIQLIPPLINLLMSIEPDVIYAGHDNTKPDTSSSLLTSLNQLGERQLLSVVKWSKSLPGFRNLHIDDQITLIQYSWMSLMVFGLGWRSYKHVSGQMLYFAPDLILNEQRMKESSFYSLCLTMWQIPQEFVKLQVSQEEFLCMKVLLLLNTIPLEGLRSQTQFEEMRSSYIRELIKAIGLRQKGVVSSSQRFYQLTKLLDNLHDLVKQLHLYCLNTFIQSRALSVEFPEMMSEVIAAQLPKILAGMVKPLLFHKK
Outline: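 Seed PR-UAS-bla HEK 293T cells (2% charcoal-stripped FBS), incubate 6 hr at 37C; add compounds in DMSO, 16 hr at 37C; add LiveBLAzer B/G substrate, 2 hr RT; read fluorescence intensity.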

[7] = target: Progesterone receptor (Homo sapiens) (UniProt P06401); assay: qHTS assay to identify small molecule antagonists of the progesterone receptor (PR) signaling pathway (AID 1346795; active means well fitted inhibition curve with a large enough effect in the signal ratio in the repeat runs, not every such curve was filed as active; the % refers to the signal ratio)
Outline: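 Screening used a GripTite HEK293T line with PR-responsive UAS-beta-lactamase. Cells were challenged with compound in the presence of 1 nM R5020 final for 16 hr at 37C; B/G FRET substrate, 2 hr room temperature, fluorescence.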

[8] = qHTS assay to identify small molecule antagonists of the progesterone receptor (PR) signaling pathway - cell viability counter screen (AID 1346798); further: series mostly up to about 92 µM; nearly all actives have a fitted effect of over 50% in size
Outline: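 Measures cytotoxicity in parallel with the PR antagonist reporter read: HEK293T PR-UAS-bla cells get compound and R5020 for 16 hr, and remaining viable cells are quantified by CellTiter-Glo luminescence.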

[9] = qHTS assay to identify small molecule agonists of the progesterone receptor (PR) signaling pathway - cell viability counter screen (AID 1346799; calls by dose curve; further: nearly all actives have a fitted effect of over 45% in size)
Outline: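 Using the same plates as the PR reporter screen, HEK293T PR-UAS-bla cells received compounds for 16 hr at 37C and were then lysed with CellTiter-Glo; luminescence was read 30 min later at room temperature.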

[10] = qHTS assay to identify small molecule antagonists of the TGF-beta/Smad signaling pathway - cell viability counter screen (AID 1346824); further: nearly all actives have a fitted effect of over 50% in size
Outline: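 Cytotoxicity counter-screen run in the same wells as the beta-lactamase Smad reporter read: CellTiter-Glo luminescence after 30 min at room temperature. HEK 293T SBE-bla cells had 5 hr compound exposure at 37 C with TGF-beta1 (0.25 ng/mL stock).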

[11] = qHTS assay to identify small molecule agonists of the TGF-beta/Smad signaling pathway - cell viability counter screen (AID 1346829); further: top concentration of the series differs between compounds; nearly all actives have a fitted effect of over 45% in size
Outline: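 HEK 293T SBE-bla line, 5 hr compound exposure at 37 C, multiplexed CellTiter-Glo viability read by luminescence.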

[12] = qHTS assay to identify small molecule agonists of the TGF-beta/Smad signaling pathway (AID 1346859; active means well fitted activation curve with a large enough effect in the signal ratio in the repeat runs, not every such curve was filed as active; the % refers to the signal ratio; further: series mostly up to about 77 µM)
Outline: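 Beta-lactamase reporter activity downstream of Smad binding elements was measured in stably transfected HEK 293T cells; compounds were incubated for 5 hr, substrate for 2 hr at room temperature.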

[13] = target: Thyrotropin-releasing hormone receptor (Homo sapiens) (UniProt P34981); assay: qHTS assay to identify small molecule antagonists of the thyrotropin-releasing hormone receptor (TRHR) signaling pathway (AID 1346877; active means well fitted inhibition curve with a large enough effect in the repeat runs, not every such curve was filed as active; further: series mostly up to about 51 µM)
Sequence of Thyrotropin-releasing hormone receptor (Homo sapiens) (P34981 whole entry, looked up): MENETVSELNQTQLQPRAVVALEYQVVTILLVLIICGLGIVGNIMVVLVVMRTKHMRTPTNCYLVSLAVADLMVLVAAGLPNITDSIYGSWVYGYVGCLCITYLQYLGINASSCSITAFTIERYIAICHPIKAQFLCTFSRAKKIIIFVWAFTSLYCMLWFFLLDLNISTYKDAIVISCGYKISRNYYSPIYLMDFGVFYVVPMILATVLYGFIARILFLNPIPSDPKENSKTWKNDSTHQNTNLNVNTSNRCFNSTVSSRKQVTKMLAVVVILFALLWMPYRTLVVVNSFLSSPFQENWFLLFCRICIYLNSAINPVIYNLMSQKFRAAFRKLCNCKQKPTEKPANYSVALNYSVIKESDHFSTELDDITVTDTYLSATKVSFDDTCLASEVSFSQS
Outline: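 Intracellular calcium fluorescence, read kinetically every second over 3 min, reports TRH-evoked signalling in HEK293 cells carrying TRHR. Test compounds were added 5 min ahead of a 1 nM TRH challenge.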

[14] = target: Thyrotropin-releasing hormone receptor (Homo sapiens) (UniProt P34981); assay: qHTS assay to identify small molecule agonists of the thyrotropin-releasing hormone receptor (TRHR) signaling pathway (AID 1346891; calls by dose curve;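 further: HEK293 cells expressing TRHR with calcium dye readout; series mostly up to about 58 µM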)
Outline: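 Overnight-plated (18 h, 37 °C, 5% CO2) TRHR-Hek293 cells; 2 h calcium dye at 37 °C; compound in DMSO; 3-min kinetic fluorescence read.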

[15] = Human pregnane X receptor (PXR) small molecule agonists, qHTS cell viability counter screen (AID 1346977); further: nearly all actives have a fitted effect of over 50% in size
Outline: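 After a 5hr pre-incubation, PXR-Luc HepG2 cells received compounds plus positive control in DMSO and were kept 24hr at 37C. Cell viability was quantified by fluorescence from CellTiter-Fluor added for the final hour.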

[16] = Caspase-3/7 induction in HepG2 cells by small molecules, qHTS assay (AID 1346978); further: nearly all actives have a fitted effect of over 15% in size
Outline: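 Caspase-3/7 induction was measured by Caspase-Glo 3/7 luminescence (30 min, room temperature) after a 17 hr compound exposure of wild-type HepG2 cells seeded at 2,000 per well and pre-incubated 5 hr.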

[17] = Caspase-3/7 induction in CHO-K1 cells by small molecules, qHTS cell viability counter screen (AID 1346979); further: nearly all actives have a fitted effect of over 35% in size
Outline: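 Multiplexed with Caspase-Glo 3/7 in CHO-K1 cells, this counter screen added CellTiter-Fluor after 16hr of compound exposure and recorded fluorescence 1hr later.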

[18] = Caspase-3/7 induction in CHO-K1 cells by small molecules, qHTS assay (AID 1346980); further: nearly all actives have a fitted effect of over 15% in size
Outline: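 Luminescent Caspase-Glo 3/7 read (30min, room temperature) quantified apoptosis induction. Cells were wild-type CHO-K1, treated with compound for 17hr at 37 C and 5% CO2.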

[19] = Caspase-3/7 induction in HepG2 cells by small molecules, qHTS cell viability counter screen (AID 1346981); further: series mostly up to about 92 µM; nearly all actives have a fitted effect of over 30% in size
Outline: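 HepG2, WT, 2,000 cells/well; 5 hr pre-incubation 37 C/5% CO2; compound pin-transferred from DMSO; 16 hr exposure; CellTiter-Fluor, 1 hr; fluorescence read.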

[20] = target: Nuclear receptor subfamily 1 group I member 2 (Homo sapiens) (UniProt O75469); assay: Human pregnane X receptor (PXR) small molecule agonists, qHTS assay (AID 1346982); further: nearly all actives have a fitted effect of over 35% in size; further: potency means the concentration at half of the fitted maximal effect
Sequence of Nuclear receptor subfamily 1 group I member 2 (Homo sapiens) (O75469 whole entry, looked up): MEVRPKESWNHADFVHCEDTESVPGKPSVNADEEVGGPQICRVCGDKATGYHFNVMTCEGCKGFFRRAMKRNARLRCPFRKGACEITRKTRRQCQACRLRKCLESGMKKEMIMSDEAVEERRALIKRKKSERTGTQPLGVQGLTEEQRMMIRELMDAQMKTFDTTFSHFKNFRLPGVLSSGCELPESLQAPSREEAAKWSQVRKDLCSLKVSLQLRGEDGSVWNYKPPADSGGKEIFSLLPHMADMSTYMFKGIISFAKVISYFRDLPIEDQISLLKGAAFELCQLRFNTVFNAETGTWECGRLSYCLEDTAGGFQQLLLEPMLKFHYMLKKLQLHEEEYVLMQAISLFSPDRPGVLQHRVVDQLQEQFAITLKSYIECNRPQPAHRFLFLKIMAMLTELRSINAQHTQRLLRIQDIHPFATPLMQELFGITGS
Outline: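 Luciferase signal from ONE-Glo (30 min, room temperature) measured activation of hPXR-driven CYP3A4 reporter expression in PXR-Luc HepG2 cells treated with compounds for 24 hr at 37 C.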

| SMILES | outcome [1] | Potency [2] | outcome [3] | outcome [4] | outcome [5] | Potency [6] | Potency [7] | outcome [8] | Potency [9] | outcome [10] | outcome [11] | outcome [12] | outcome [13] | Potency [14] | outcome [15] | outcome [16] | Potency [17] | outcome [18] | outcome [19] | Potency [20] |
| --- | --- | --- | --- | --- | --- | --- | --- | --- | --- | --- | --- | --- | --- | --- | --- | --- | --- | --- | --- | --- |
| NCC1CCC(C(=O)Oc2ccc(CCC(=O)O)cc2)CC1 (stereo not drawn) | inactive | inactive | inactive | inactive | inactive | inactive | inactive | inactive | inactive | inactive | inactive | inactive | inactive | inactive | inactive | inactive | inactive | inactive | inactive | inactive |
| CC(=O)OC/C=C(/C)CCC=C(C)C | inactive | inactive | inactive | inactive | inactive | inactive | inactive | inactive | inactive | inactive | – | inactive | – | – | inactive | inactive | – | inactive | inactive | – |
| Cc1ccccc1C#N | inactive | inactive | inactive | inactive | inactive | inactive | inactive | inactive | – | inactive | inactive | inactive | inactive | inactive | inactive | inactive | inactive | inactive | inactive | inactive |
| CCCc1ccc(O)c(OC)c1 | inactive | inactive | inactive | inactive | inactive | inactive | inactive | inactive | inactive | inactive | inactive | inactive | inactive | inactive | inactive | inactive | – | inactive | inactive | – |
| CC(=O)OC1CCC(C(C)(C)C)CC1 (stereo not drawn) | inactive | inactive | inactive | inactive | inactive | inactive | inactive | inactive | – | inactive | inactive | inactive | inactive | inactive | inactive | inactive | – | inactive | inactive | inactive |
| C/C(Cl)=C/CCl | inactive | inactive | inactive | inactive | inactive | inactive | inactive | inactive | inactive | inactive | inactive | inactive | inactive | inactive | inactive | inactive | – | inactive | inactive | inactive |
| O=C(O)Cc1ccccc1Oc1ccc(Cl)cc1Cl | inactive | inactive | inactive | inactive | inactive | inactive | inactive | inactive | inactive | inactive | inactive | inactive | inactive | – | inactive | inactive | inactive | inactive | inactive | – |
| C/C(=N\O)c1ccc(OCC(=O)N2CCCCC2)cc1 | inactive | inactive | inactive | inactive | inactive | inactive | inactive | inactive | inactive | inactive | inactive | inactive | inactive | inactive | inactive | inactive | inactive | inactive | inactive | 10.6 µM (active) |
| CC(O)C(CO)C(C)O (stereo not drawn) | inactive | inactive | inactive | inactive | inactive | inactive | inactive | – | inactive | inactive | inactive | inactive | inactive | inactive | inactive | inactive | inactive | inactive | inactive | inactive |
| C[C@@H]1CCC[C@H](C)N1CCCC(O)(c1ccccc1)c1ccccn1 (stereo partly drawn) | inactive | inactive | inactive | inactive | – | inactive | inactive | inactive | inactive | inactive | inactive | inactive | inactive | inactive | inactive | inactive | inactive | inactive | inactive | inactive |
| CN(C)c1cc(NC(=O)CNC(C)(C)C)c(O)c2c1C[C@H]1C[C@H]3[C@H](N(C)C)C(=O)C(C(N)=O)=C(O)[C@@]3(O)C(=O)C1=C2O | inactive | inactive | inactive | – | inactive | inactive | inactive | inactive | – | inactive | inactive | inactive | inactive | – | inactive | inactive | inactive | inactive | inactive | inactive |
| CN(C)CCc1c[nH]c2ccc(CS(=O)(=O)N3CCCC3)cc12 | inactive | inactive | inactive | inactive | inactive | inactive | inactive | – | inactive | inactive | – | inactive | inactive | inactive | inactive | inactive | inactive | inactive | inactive | inactive |
| Cc1cc(C)c(N)c(Cl)c1 | inactive | inactive | – | inactive | inactive | inactive | inactive | inactive | inactive | inactive | inactive | inactive | inactive | inactive | inactive | inactive | inactive | inactive | inactive | inactive |
| N[C@H]1C(O)O[C@H](CO)[C@@H](O)[C@@H]1O (stereo partly drawn) | inactive | inactive | inactive | inactive | – | inactive | inactive | inactive | inactive | inactive | inactive | inactive | inactive | – | inactive | inactive | – | inactive | inactive | inactive |
| CC(C)=CCC/C(C)=C\C#N | inactive | inactive | inactive | inactive | – | inactive | inactive | – | – | inactive | inactive | inactive | inactive | inactive | inactive | inactive | inactive | inactive | inactive | inactive |

From PubChem BioAssay (Tox21)
